# Pf growth 48h – Primary qHTS for delayed death inhibitors of the malarial parasite plastid, 48 hour incubation; AID 504832, 2011; 5.9% of 310,000 active; P. falciparum luciferase growth in erythrocytes, 48 h; Potency, µM (series often up to 28.7 µM), inactives show top-dose activity change, negative = inhibition, hits mostly inhibitors; further: potency means the concentration at half of the fitted maximal effect
#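 Parasite viability was followed by luminescence of a genomically integrated firefly luciferase. Cultures held 0.1% parasitemia at 2% hematocrit (final), incubated under 5% CO2 at 37 C.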
# Pf growth 96h – Primary qHTS for delayed death inhibitors of the malarial parasite plastid, 96 hour incubation | P. falciparum luciferase reporter growth, 96 h | Potency, µM (titrated, usually from 28.7 µM), inactives show at the highest dose activity change, negative = inhibition, actives largely listed as inhibitors | 6.9% of 320,000 active | AID 504834, 2011; further: potency means the concentration at half of the fitted maximal effect
#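 Infected RBCs, 2% Hct / 0.05% parasitemia final; luciferase-reporter P. falciparum; cpd 96 h, 37 C, 5% CO2; luciferase detection reagent; luminescence.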
# HCV inh – qHTS Assay for Inhibitors of Hepatitis C Virus (HCV); AID 651820, 2012; Potency, µM (highest dose often 41.8 µM), for the others: at the highest dose activity change, negative = inhibition, most hits filed as inhibitors; 3.4% of 340,000 active; Huh7.5.1 HCVcc-Cre infection, luciferase reporter, 44 h; further: potency means the concentration at half of the fitted maximal effect
#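 HCVcc-Cre virus at an moi near 0.5 was added right after compound to cells cultured 4 h from seeding (1,000 cells/well). Luciferase activity was determined 44 h later, 15 min after substrate addition at RT.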
# MARV entry inh – qHTS for inhibitors of binding or entry into cells for Marburg Virus | Marburg virus pseudotyped entry inhibition, cell reporter | Potency, µM (top dose mostly 37.8 µM), for inactives: at the top dose activity change, negative = inhibition, usual class: inhibitors | 1.8% of 300,000 active; calls by dose curve; tested in HEK293 cells; further: potency means the concentration at half of the fitted maximal effect
# Lassa entry inh – qHTS for Inhibitors of binding or entry into cells for Lassa Virus | Potency, µM (top dose mostly 37.9 µM), for the others: top-dose activity change, negative = inhibition, most hits filed as inhibitors | Lassa virus pseudotype entry inhibition, cell reporter | 1.2% of 300,000 active; calls by dose curve; tested in HEK293 cells; further: potency means the concentration at half of the fitted maximal effect; nearly all actives have a fitted effect of over 50% in size
# HCMV inh – qHTS Assay for inhibitors of the human cytomegalovirus (HCMV); activity change, negative = inhibition, % at 57.5 µM; 4.5% of 410,000 active; HFF cells, HCMV-luciferase reporter, 72 h; active compounds read low; in the data active means activity change below about -60%; inconclusive means no clear call, values can overlap the other calls; inactive means above about -39%
#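 Inhibition of viral replication was scored as loss of reporter luminescence in HFFs infected with HCMV-luciferase (MOI 1 PFU/cell) for 72 h; compounds tested at 2 doses, normalized to buffer and Salinomycin controls.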
# Numbers without * were called inactive; i = inactive; u = inconclusive; x = not tested or not shown; [ ] = another dose, or the depositor's remark. Rows were chosen to be rich in hits. Some 14% of all compounds tested hit in one or more screens of this group. Unless noted, the call rests on the fitted dose curve; in most records, active means well fitted inhibition curve with a large enough effect; inconclusive means small, poorly fitted or top-dose-only effect, or another doubt; inactive means no such curve, though single readings can be large or run the other way. On the % scale 0 is the no-effect control and ±100 the full control effect.
SMILES,Pf growth 48h,Pf growth 96h,HCV inh,MARV entry inh,Lassa entry inh,HCMV inh
CCCC[C@@H](CNC)NC[C@H](NCCCCC1CCCCC1)C(C)C,u,1.65µM*,-55.5%,x,x,-99.1*
CCC(=O)C[C@@H](NC(=O)OC)c1ccc(F)cc1,x,x,x,6.0%[14.2 µM],x,x
O=C1[C@@H]2[C@H]3[C@H](O)[C@H](O)CC(=NOC[C@@H](O)COCc4ccco4)[C@@H]3CC[C@H]2C(=O)N1C1CCCCC1,x,x,x,-22.0%[14.2 µM],x,x
Cc1ccccc1N1CC(C(=O)Nc2nnc(SCCN3CCOCC3)s2)CC1=O (stereo not drawn),u,4.15µM*,1.4%,x,x,25.0
Cc1cccc(C)c1NC(=O)c1ccc([N+](=O)[O-])s1,u,0.0%,10µM*,-8.4%,5.1%,u
Cc1cccc(N2CCN(C(=O)n3ccnc3)CC2)c1C,u,11.7µM*,u,u,2.1%,-1.0
CCN(CC(=O)Nc1c(F)cccc1F)C(=O)c1ccc(Cl)c(S(=O)(=O)N2CCCC2)c1,u,u,-20.3%,-6.1%,-18.0%,-11.0
CCOc1cccc(C2C(C(=O)c3ccco3)=C(O)C(=O)N2Cc2ccncc2)c1 (stereo not drawn),5.1%,2.62µM*,u,-9.0%,u,9.9
N#CC(C#N)=C1NC2(CCCC2)Cc2ccccc21,u,3.29µM*,-28.2%,-0.6%,8.9%,-2.5
CCN(c1ccccc1)S(=O)(=O)c1cccc(C(=O)NCC(c2ccco2)N2CCCC2)c1 (stereo not drawn),u,u,10µM*,u,4.8%,-32.7
COc1ccccc1CNC(=O)[C@H](Cc1c[nH]c2ccccc12)NC(=O)[C@@H]1Cc2ccccc2CN1,u,10.4µM*,-25.7%,x,x,x
COc1cc(C(=O)NCCOc2cc(C)cc(C)c2)c(Br)c(OC)c1OC,-11.4%,13.1µM*,u,-25.8%,u,46.5
Cc1sc2c(c1C)c(=O)n(-c1ccc(Cl)cc1)c(=O)n2CC(=O)c1ccccc1,x,x,x,-2.6%[46.1 µM],-0.3%[46.1 µM],-4.9
CN(CC(=O)NC(=O)NC1CCCCC1)CC(=O)Nc1ccc(Cl)cc1,u,4.15µM*,-15.6%,x,x,-15.4
CCN(CC)c1ccc(C(=O)N2CCC(c3ccncc3)CC2)cc1,x,x,x,x,u,-33.6
O=C(CC1N=C2c3ccccc3N=C(SCc3ccccc3F)N2C1=O)NCc1cccs1 (stereo not drawn),x,x,x,x,12.9%[46.1 µM],10.2
COc1ccc(CN2CCC(C(=O)Nc3ccc(Oc4cccnc4)cc3)CC2)c(C)c1C,7.38µM*,29.0%,u,x,x,u
COc1cccc(NC(=O)CSc2nnc(Cc3cccn3C)n2-c2ccc(F)cc2)c1,u,4.15µM*,-29.8%,-0.2%,x,9.8
Cn1c2c(c(=O)n(C)c1=O)C(c1cc3c(cc1Br)OCO3)CC(=O)N2 (stereo not drawn),21.3%,9.28µM*,13.6%,x,x,17.3
COc1ccc(CSc2nc(C)cc(=O)[nH]2)cc1,0.0%,4.65µM*,3.1%,u,3.8%,19.9
Cc1ccccc1C(=O)NNC(=O)c1cccc([N+](=O)[O-])c1,14.4%,-19.7%,18.3%,3.0%[14.2 µM],21.9%,8.7
CCOc1ccc(N(CC(=O)NC2CCCCC2)C(=O)CCC(=O)Nc2nccs2)cc1,7.38µM*,-16.4%,-2.3%,25.6%[46.1 µM],x,17.6
O=C(CSc1ncc(CO)n1Cc1ccccc1)Nc1ccc(C(F)(F)F)cc1,x,x,x,x,-17.6%[46.1 µM],-33.2
COc1ccc(C2=NN(CCC(=O)NCCc3ccccc3)C(=O)CC2)cc1,x,x,x,x,-29.2%[46.1 µM],13.7
N#Cc1ccc2c(c1)C[C@]1(c3ccsc3)Oc3c(c(=O)oc4ccc(F)cc34)[C@@H]2O1,x,x,x,1.5%[14.2 µM],u,x
CCCCNC(=O)CC1N=C2c3ccccc3N=C(SCC(=O)Nc3ccc(OC)cc3)N2C1=O (stereo not drawn),u,10.4µM*,-1.2%,13.1%,6.0%,-4.1
